This note sets out measurements from ChEMBL document CHEMBL4513216, “Probing the Open Global Health Chemical Diversity Library for Multistage-Active Starting Points for Next-Generation Antimalarials” (ACS Infect Dis, 2020).

Out of some 68,000 compounds screened, about 2,700 (4%) showed an effect of 50% or more. The entries come from a sample that favours strong results as a whole.

In the experiment the test system is Plasmodium berghei. Put plainly: Screen against P. berghei liver stage (PbLuc), transformed with Luciferase, at 2uM. It is filed as functional, HepG2. The conditions noted are these: tested at 2 uM.
Turning to `C1CCC(c2nnc3sc(C4CCOC4)nn23)C1` (centres undefined), the INHIBITION amounted to 4.12%.
The value for `COc1ccc(Cc2nnc3n2N=C(C(C)(C)C)CS3)cc1` was -13.89%; that for `Cn1cc(CN2CCC[C@]3(C[C@H](Oc4ncccc4F)CO3)C2)cn1` was 20.01%.
`CCc1cn[nH]c1C1CCCN(C(=O)c2cnc(NC(C)C)nc2)C1` (centres undefined): the INHIBITION turned out to be 56.49%.
The value for `O=C(c1cscn1)N1CCC2(CN(Cc3ccoc3)C2)C1` was 46.87%; that for `Cc1nnc(C(C)NCC2(c3c(F)cccc3F)CCCC2)o1` (centres undefined) was 50.9%; that for `Cn1cnc2c1CCN(Cc1csc(-c3ccccc3)n1)C2` was 6.3%.
The value for `Cc1nsc(C(=O)NCCc2ccc(S(N)(=O)=O)cc2)n1` was -43.28%; that for `OC(CNc1ccc(Cl)cn1)CN1CCOCC1` (centres undefined) was 12.58%.
Turning to `Cc1nn(C)c(C)c1C1CCCN1c1ncnc2[nH]ccc12` (centres undefined), the INHIBITION is given as -41.8%.
In the case of `COc1ccc2c(C)nc(N3CCN([C@H]4CCCC[C@@H]4O)CC3)nc2c1`, the INHIBITION came to -104.21%.
With `COCCN(Cc1ccc(C)o1)C(=O)Nc1ncc(C)s1`, the INHIBITION came to 62.51%.
Regarding `CCOCc1cncc2c1CCN(S(=O)(=O)c1ccc(C)cc1)C2`, the INHIBITION came out at 70.13%.
The result for `COc1ccc(C2CN(c3cc(C)ncn3)CCN2C(C)=O)cc1` (centres undefined) reads -28.43%; that for `O=C(c1cnc(OCC(F)(F)F)c(Cl)c1)N1CCc2ccc(O)cc2C1`, 64.2%.
Take `Cn1[nH]c(C2CC2)c(-c2ccc3c(c2)OCO3)c1=N`: the INHIBITION stood at 58.6%.
The value for `O=C(NC1CCCC1)O[C@H]1COCCN(c2nc3ccccc3s2)C1` was 51.26%; that for `Cc1cc(C)c(CNC(=O)C2CCN(c3cnccn3)CC2)c(=O)[nH]1` was -7.02%.
For the compound `CCCc1ccc2oc(C(=O)N3CCN(CCOC)CC3)c(C)c2c1`, the INHIBITION was determined as -28.65%.
With `Cc1occc1CNC(=O)C1(C)CCCN1C(=O)c1ccccc1` (centres undefined), the INHIBITION is given as 22.34%.
Consider `COC(=O)c1cccn1C1CCN(C(=O)c2cn[nH]c2C)CC1`, for which the INHIBITION is given as 0.26%.
Turning to `O=C1NC[C@@]2(C(=O)O)CN(Cc3cccc(OC4CCCC4)c3)C[C@@H]12`, the INHIBITION is 62%.
The result for `CCC(O)CN1CCN(C(=O)c2sccc2C2CC2)CC1` (centres undefined) reads 34.97%.
In the case of `COc1cccc(CCn2ccnc2-c2cn(C3CCNCC3)nn2)c1`, the INHIBITION came to -14.82%.
For the compound `Cc1cc(N2CCC(Cc3cnccn3)C2)ncn1` (centres undefined), the INHIBITION stood at -10.89%.
As for `CC(C)(C)CN1CCC(c2nnc(Cn3ccnc3)n2C2CC2)CC1`, the INHIBITION turned out to be -13.72%.
With `COc1ccccc1-n1nc(C(C)C)nc1Cc1nnc(N)s1`, the INHIBITION worked out at 49.32%.
The value for `COC(=O)C1CCN(C(=O)c2nnc3ccc(Cl)cc3n2)CC1` was 24.52%; that for `Cc1c(-c2cnn(C)c2)nc(N)c(C#N)c1-c1ccc(CO)o1` was 55.7%.
Take `CCCOc1cc(C)ccc1NC(=O)N(C)C`: the INHIBITION is recorded as -59.32%.
Consider `Cc1nn(C)c2c(=O)n(C)c(NCC3CCCO3)nc12` (centres undefined), for which the INHIBITION was 37.45%.
The value for `COc1cc(OC)c(CNC(=O)NCC(=O)N2CCCC2)c(OC)c1` was -19.51%; that for `CCCN1CCC[C@]2(CCC(=O)N2Cc2ccncc2)[C@H]1CC` was 32.59%.
`Cc1cnn(C2CN(CCOc3ccccc3C#N)C2)c1`: the INHIBITION is on record as -21.72%.
The result for `Cc1ncc2c(c1CNC(=O)C1(C)CC1)CCNC2` reads 51.9%.
The result for `Cc1cc(C)nc(NCCC(=O)NCCn2ccc3ccccc32)n1` reads 50.94%; that for `COCCNC(=O)Cn1cc2c(n1)c(C)nn2C(C)C`, -28.32%; that for `CC(=O)Nc1nc(C2CCN(C(=O)C3CCC3)CC2)cs1`, -49.56%.
For `CCn1cc(NC(=O)NCC(C)N(C)C)cn1` (centres undefined), the INHIBITION was -3.58%.
The result for `OCC1(Cc2cccc(Cl)c2)CCCN(c2ncccn2)C1` (centres undefined) reads -16.17%; that for `CCN1CCCC(O)(CNCc2ccncc2)C1` (centres undefined), 50.02%.
Regarding `CSc1ccc(C(=O)C2CCCN(C(=O)CCn3cnnn3)C2)cc1` (centres undefined), the INHIBITION was 35.13%.
As to `Cn1cnnc1S(=O)(=O)C1CCN(S(=O)(=O)c2ccc(F)c(Cl)c2)CC1`, the INHIBITION amounted to 60.09%.
The value for `CN1CCN(C(=O)Cc2cccc(F)c2)Cc2cccnc21` was 26.09%; that for `Clc1cncc(NCc2cccc(COC3CCOCC3)c2)n1` was -0.39%; that for `CC(O)CN(C)S(=O)(=O)c1ccc(C#N)cc1F` (centres undefined) was 34.18%.
For `O=C(CCn1ccccc1=O)N1CCCC(COc2ccc(F)cc2)C1` (centres undefined), the INHIBITION is on record as 8.25%.
The result for `Cc1cccc(CN2CCn3cc(CNC(=O)CC4CC4)nc3C2)n1` reads 17.24%; that for `Cc1nc(-n2nc(C3CC3)cc2NC(=O)C(C)C)[nH]c(=O)c1C`, 55.52%; that for `CCC(Nc1nnnn1-c1ccccc1)C(=O)Nc1nc(C)cs1` (centres undefined), -13.81%.
On to `O=C(c1cc(Cl)c[nH]1)N1CCN(CCc2ccccn2)CC1`, for which the INHIBITION is -5.61%.
The result for `CN(Cc1ccc(F)cc1)CC1(O)CCN(C(=O)c2ccn(C)n2)C1` (centres undefined) reads -21.42%; that for `COCCNC(=O)c1cnc(N(C)C)nc1C`, 12.85%.
In the case of `Cn1ccnc1CN1CCOC(Cc2ccccc2)C1` (centres undefined), the INHIBITION is listed as -19.43%.
In the case of `Cc1nc(C)n(CC(C)C(=O)N2CCC(NS(C)(=O)=O)CC2)n1` (centres undefined), the INHIBITION stood at 5.85%.
The result for `O=c1[nH]c(COc2ccc(Cl)cc2)nc2c1CCNC2` reads 12%.
The value for `Cc1ccccc1N1CCCN(C(=O)CCc2ccncc2)CC1` was 1.42%; that for `COc1ccc(F)cc1C(=O)N1CC(c2ccncc2)C1` was -26.81%; that for `CC(=O)N(C)CC(=O)NC1(c2ccc(Cl)c(Cl)c2)CC1` was 23.45%.
For the compound `Cc1nc2c(c(NC3CC3)n1)CCN(C(=O)C1(C#N)CC1)CC2`, the INHIBITION stood at -5.44%.
The result for `CN1CCC(c2nc3ccc(-c4ccccc4)cn3n2)CC1` reads 54.56%.
As to `CCc1cccc(N2CCC(NC(=O)C3CCCO3)CC2)c1` (centres undefined), the INHIBITION was found to be 22.53%.
The result for `O=C(Cn1cccn1)N(CCO)CCSc1ccc(Cl)cc1` reads -5.53%.
The result for `CCS(=O)(=O)c1ccccc1N1CCC(NC(C)=O)CC1` reads -0.64%; that for `CCCC(NC(=O)NCc1cccc(N(C)C)n1)c1ccccn1` (centres undefined), -40.08%.
The value for `CN1CCN(C(=O)c2cc3sccc3n2Cc2ccccc2F)CC1` was -10.78%.
Take `Cc1nc(C2(O)CCCNCC2)sc1CCOc1ccc(Cl)cc1` (centres undefined): the INHIBITION is 25.23%.
With `CC(=O)N(Cc1noc(C2CC2)n1)C1CCN(Cc2ccccn2)C1` (centres undefined), the INHIBITION is reported as -1.02%.
`Cc1cc(NC(=O)NC2CCCc3c2cnn3CCO)n(C)n1` (centres undefined): the INHIBITION is listed as 32.55%.
The value for `O=C(CNC(=O)c1ccccc1I)NCc1ccccc1F` was -20.75%.
Consider `O=C(c1cccn1Cc1cccs1)N1CCN(C2CC2)CC1`, for which the INHIBITION is -14.3%.
In the case of `CC1=Nc2c(c(=O)[nH]n2C(C)C)C(c2ccc3c(c2)OCCO3)S1` (centres undefined), the INHIBITION was -19.21%.
Regarding `CC(C)NC(=O)c1nnn(-c2ccc(F)cc2)c1C1CC1`, the INHIBITION is listed as 3.89%.
The value for `c1ccc(Cc2noc(CN3CCOC(Cn4cccn4)C3)n2)cc1` (centres undefined) was -0.6%; that for `COc1c(CNC2CCOc3c(Cl)cccc32)c(C)nn1C` (centres undefined) was 24.64%; that for `CNC(=O)COc1cccc(CNC(=O)c2c(C)noc2C)c1` was 24.36%.
The result for `COc1ncccc1NC(=O)N1CCC(c2ccc(O)cc2)CC1` reads -14.28%; that for `CN1CCc2[nH]nc(C(=O)N3CCCC4(CN(C)C(=O)O4)C3)c2C1` (centres undefined), -15.16%; that for `O=C(NCC1(O)CCSCC1)c1ccoc1`, 53.61%.
Regarding `Cc1[nH]nc(CCC(=O)N2CCOC(CCc3ccccc3)C2)c1C` (centres undefined), the INHIBITION is given as -18.99%.
The result for `CC(C)c1nccn1C(C)C(=O)NC1CCOCC1` (centres undefined) reads 1.1%; that for `Cc1nn(C)c(C)c1C1SCC(=O)Nc2c1c(O)nn2C(C)C` (centres undefined), 4.89%.
The result for `CCc1nc(C)sc1CNC1CCN(Cc2ccccc2)C1` (centres undefined) reads 26.74%.
The result for `Cc1cccc(CN2C[C@@H]3CN(C(=O)c4cnoc4C)C[C@@H]3C2=O)n1` reads 35.89%; that for `Cc1cc(NC(=O)c2ccc(F)cc2Br)n(C)n1`, -0.9%; that for `Cc1ncsc1CN1CCn2c(COCC3CC3)cnc2C1C` (centres undefined), -21.27%.
Take `O=C(NCc1cc[nH]n1)NCC(O)c1ccc(F)c(F)c1` (centres undefined): the INHIBITION came out at -87.87%.
For `Cc1ccc([C@@H]2CN(C(=O)c3ccsc3)C[C@H]2NC(=O)C2CC2)cc1`, the INHIBITION came to 50.57%.
The result for `Cn1nnnc1SC1CCN(c2ccccc2Cl)C1=O` (centres undefined) reads 4.99%.
As to `O=C(NCc1ccncc1)N(Cc1ccccc1F)C1CC1`, the INHIBITION is reported as 14.83%.
Turning to `Cn1ccnc1CN(CCO)C(=O)c1cnc2ccccc2c1`, the INHIBITION was 29.71%.
The value for `O=C(N1CCCC1)N1CCC[C@]2(C[C@@H](OCc3ccncc3)CO2)C1` was -12.23%; that for `c1cnnc(N2CCCC2CNCc2ccsc2)c1` (centres undefined) was 54.85%.
In the case of `OC1(CNCCc2csc(-c3ccncc3)n2)CCCNC1` (centres undefined), the INHIBITION worked out at 10.72%.
`Cc1ncc2c(n1)CN(Cc1nc(Cc3ccccc3)no1)CC2`: the INHIBITION is -54.44%.
For the compound `COc1ccc(CNC(=O)NC2CCC(O)CC2)c(C(F)(F)F)c1` (centres undefined), the INHIBITION was 24.83%.
Turning to `Cc1ccc(N2CC3(COCCN(Cc4nccs4)C3)OCC2=O)s1` (centres undefined), the INHIBITION amounted to 58%.
Take `O=C(c1cccn1Cc1cccs1)N1CCN(C(=O)C2CC2)CC1`: the INHIBITION was determined as -72.53%.
The value for `CCc1nccn1C1CCCN(C(=O)c2ccnc(C)n2)C1` (centres undefined) was 20.53%; that for `CCOCC(=O)NCCC(O)c1ccoc1` (centres undefined) was 1.3%.
The result for `CCc1nc(CN2CCCN(C(=O)C3CCOCC3)CC2)cs1` reads -17.37%; that for `CC(C)(NCC(=O)NCC1CC1)c1ccc2c(c1)OCCO2`, -51.94%.
The result for `COc1ccccc1C(C)CC(=O)N1CCN(S(N)(=O)=O)CC1` (centres undefined) reads 50.46%; that for `O=C(NCCn1cccc1)C1CCC(=O)N(C2CCCC2)C1` (centres undefined), 10.75%.
